Source: the supplement of paper PMC6555819

Legend:
Assay in all cases: PBM binding z-score (relative to random genomic background probes); higher = stronger binding; sequences stand for … in GC…GCGATTGACAGCGTAGAATGAAGG
[1] = test system: PPARg:RXRa DBDmut IVT, anti-RXR (DBD mutation: RXRa K156A/R161A, NR concentration 270 nM, RXRa partner concentration 90 nM)
In short: (§1)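 The probes on custom Agilent 4×180K protein-binding microarrays were double-stranded, with 34-nt variable regions bearing direct-repeat seeds, single-nucleotide variants, half-site ablations and random human genomic background sequences. Incubation lasted 1 h with ligand-free nuclear receptor dimers in PBS pH 7.4, 2% milk, 0.02% Triton X-100, 1 mM DTT, 0.2 mg/mL BSA and 0.4 mg/ml salmon testes DNA. Antibodies against each partner (one per run) detected bound dimers, and fluorescence scans were regression-normalized. Binding z-scores take the random background probes as reference.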

[2] = test system: PPARg:RXRa IVT, anti-PPARg (NR concentration 270 nM, RXRa partner concentration 90 nM)
In short: as §1

[3] = test system: PPARg DBDmut:RXRa IVT, anti-PPARg (DBD mutation: PPARg1 K132A/R137A, NR concentration 270 nM, RXRa partner concentration 90 nM)
In short: as §1

[4] = test system: PPARg DBDmut IVT, anti-PPARg (DBD mutation: PPARg1 K132A/R137A, NR concentration 270 nM)
In short: as §1

[5] = test system: PPARg homodimer (NR concentration 180 nM)
In short: as §1

[6] = test system: PXR:RXRa (NR concentration 270 nM, RXRa partner concentration 90 nM)
In short: as §1

[7] = test system: PXR homodimer (NR concentration 270 nM)
In short: as §1

[8] = test system: RARa:RXR (NR concentration 270 nM, RXRa partner concentration 90 nM)
In short: as §1

[9] = test system: RARa homodimer (NR concentration 270 nM)
In short: as §1

[10] = test system: RARb:RXRa (NR concentration 270 nM, RXRa partner concentration 90 nM)
In short: as §1

[11] = test system: RARb homodimer (NR concentration 270 nM)
In short: as §1

[12] = test system: RARg:RXRa (NR concentration 270 nM, RXRa partner concentration 90 nM)
In short: as §1

[13] = test system: RARg homodimer (NR concentration 270 nM)
In short: as §1

[14] = test system: RXRa DBDmut IVT, anti-RXR (DBD mutation: RXRa K156A/R161A, NR concentration 90 nM)
In short: as §1

[15] = test system: RXRa homodimer (NR concentration 180 nM)
In short: as §1

[16] = test system: THRa:RXRa (NR concentration 90 nM, RXRa partner concentration 90 nM)
In short: as §1

[17] = test system: THRa homodimer (NR concentration 90 nM)
In short: as §1

[18] = test system: VDR homodimer (NR concentration 270 nM)
In short: as §1

Sequence	PBM binding z-score [1]	PBM binding z-score [2]	PBM binding z-score [3]	PBM binding z-score [4]	PBM binding z-score [5]	PBM binding z-score [6]	PBM binding z-score [7]	PBM binding z-score [8]	PBM binding z-score [9]	PBM binding z-score [10]	PBM binding z-score [11]	PBM binding z-score [12]	PBM binding z-score [13]	PBM binding z-score [14]	PBM binding z-score [15]	PBM binding z-score [16]	PBM binding z-score [17]	PBM binding z-score [18]
CCTATTAGTTGACCATAAGGACAACCGAAGCTCG	0.245	0.48	1.08	1.03	2.6	0.623	1.23	1.27	2.5	1.22	1.71	1.36	1.28	0.69	0.852	3.42	3.91	1.1
CCTCGGAGGACTGAAGGTCAGAGCTGTCCGCTTT	-0.418	-0.254	-2.59	-3.05	0.742	1.32	-0.196	1.28	-0.166	2.38	2.67	2.13	1.87	-0.27	1.46	1.66	-0.417	-0.325
CCTTCTGGGCCACGAAAGGTCATTGATTCAGTGA	5.63	5.14	1.99	2.08	5.35	5.74	1.61	5.44	2.53	4.21	4.62	4.94	4.61	0.819	5.38	4.04	0.878	2.42
TCTGCTAGGTCAGTTCGTCAGCTAACGAGCTGCC	2.26	2.31	1.01	0.64	-0.455	0.229	-1.06	0.273	-1.33	3.01	1.84	2.16	3	0.634	0.516	1.2	-0.388	0.389
CAGCCTAGGCCAGGGCCAGTATAGGAGGAACGTT	-0.58	-0.938	-1.07	-1.68	-1.39	-1.04	-0.58	-0.83	-0.971	-0.0787	-0.366	-0.536	0.11	-1.57	-0.601	-0.884	-0.601	-0.322
GCTCGGAGTACAAGGTCAGAGCTTTGTCCGTAGA	0.542	0.648	-1.36	-1.01	1.73	1.67	-0.101	2.14	-0.729	3.07	2.65	2.42	2.48	1.1	2.11	2.63	1.23	0.858
CGAACTAGGTCATCCAGGACTGTGAATACATTGA	8.21	8.17	6.94	2.3	3.35	1.48	0.582	2.24	0.701	3.73	2.93	4.02	4.47	2.26	2.62	2.95	1.17	1.39
TTACCAACGTGAAGGTCGTTGATCCCTCTGTAGA	0.422	-0.0578	-0.0855	-0.0405	0.497	1.42	0.561	1.13	-0.198	0.811	1.24	0.301	0.15	0.665	1.17	1.04	0.438	1.3
